Source: PubChem BioAssay
Only some compounds are listed: those with a hit (about 11% of all), similar ones and a draw of the others.
JMJD2E inh: JMJD2E (human) inhibition; actives 1.6% (n = 230,000); Potency, µM (highest dose often 57.1 µM), without a hit: top-dose activity change, negative = inhibition, most hits filed as inhibitors; JMJD2E catalytic domain, FDH-coupled NADH fluorescence (FDH is formaldehyde dehydrogenase);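 also: potency is read from the fitted curve at half-maximal effect; 0% = wells with enzyme and -100% = buffer wells without enzyme; nearly all actives have a fitted effect of over 50% in size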
PNC inhibitor: inhibitors of perinucleolar compartment assembly | PC3M PTB-GFP, PNC prevalence imaging, 16 h; stronger effect = lower value | activity change (PNC), negative = inhibition, % at 10 µM | actives 3.1% (n = 140,000) | AID 2417;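 active = readout at or below -70, meaning at least 70% loss of cells showing the perinucleolar compartment, a nuclear body marking cancer cells; inconclusive = readout between -30 and a set limit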;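 also: plate controls were DMSO wells for no effect and camptothecin positive control wells for full effect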
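Read-out is percentage of cells bearing a perinucleolar compartment, from automated 20x imaging of fixed, Hoechst-stained PC3M PTB-GFP cells. Cells were seeded 4 h, then exposed 16 h to compound (23 nl of library stock) in duplicate plates.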
HPGD block: blocks human HPGD enzyme activity; P15428; purified HPGD, NADH fluorescence kinetic, PGE2 substrate; Potency, µM, inactives show at the top dose activity change, negative = inhibition, most hits filed as inhibitors; actives 4.3% (n = 150,000); also: potency is read from the fitted curve at half-maximal effect
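20 nM HPGD preincubated 15 min at room temperature with compound in 50 mM Tris-HCl pH 8, 0.01% Tween 20. Started with 1 mM NAD+ and 30 uM prostaglandin E2; NADH fluorescence (360/450 nm) read 5 times over 30-s intervals, last minus first.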
ALDH1A1 block: blocks purified human ALDH1A1 activity | Purified ALDH1A1, NADH fluorescence, propionaldehyde substrate | Potency, µM (doses to about 75.3 µM), for the others: at the top dose activity, negative = inhibition, usual class: inhibitors | actives 7.3% (n = 220,000);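 also: potency is read from the fitted curve at half-maximal effect; plate controls were no enzyme wells and a reference inhibitor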
Target sequence (P00352 whole entry, looked up): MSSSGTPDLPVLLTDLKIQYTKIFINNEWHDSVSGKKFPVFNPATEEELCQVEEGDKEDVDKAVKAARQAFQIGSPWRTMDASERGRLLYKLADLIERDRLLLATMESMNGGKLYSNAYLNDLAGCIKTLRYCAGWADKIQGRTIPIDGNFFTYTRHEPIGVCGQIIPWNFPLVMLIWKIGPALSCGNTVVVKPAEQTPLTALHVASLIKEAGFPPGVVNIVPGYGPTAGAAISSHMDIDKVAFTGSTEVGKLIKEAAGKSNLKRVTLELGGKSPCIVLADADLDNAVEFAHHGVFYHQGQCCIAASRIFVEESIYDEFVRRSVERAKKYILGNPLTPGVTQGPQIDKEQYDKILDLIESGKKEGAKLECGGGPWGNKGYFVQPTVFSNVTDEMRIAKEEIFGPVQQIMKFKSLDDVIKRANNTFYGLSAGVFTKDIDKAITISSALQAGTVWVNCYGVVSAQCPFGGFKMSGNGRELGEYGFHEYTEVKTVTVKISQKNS
Starred values were filed as active, the others as inactive; i = inactive; u = inconclusive; x = not tested or not shown; [ ] = dose if it differs, or a comment. Unless noted, calls follow the shape of the dose curve; as a rule, active = well fitted inhibition curve with a large enough effect (not every such curve was filed as active); inconclusive = small, poorly fitted or top-dose-only effect, or another doubt; inactive = no such curve, though single readings can be large or run the other way. Unless noted, % is scaled to controls: 0 for no effect and ±100 for the full control effect.

SMILES	JMJD2E inh	PNC inhibitor	HPGD block	ALDH1A1 block
COc1ccc(S(=O)(=O)N2CCC(C(=O)N3CCCCC3)CC2)cc1Cl	5%	61	16µM*	1%
CCCCNC(=O)Nc1nnc(C(C)(C)C)s1	6%	x	x	x
CC1Cc2ccccc2N1C(=O)COC(=O)c1ccc(Br)o1 (configuration not stated)	1%	x	x	15%
Cn1c(=O)c2c(nc(SCc3cccnc3)n2Cc2ccccc2)n(C)c1=O	-6%	-14	-22%	22µM*
CC(C)C(NC(=O)c1ccccc1)C(=O)NC1=NCCS1 (configuration not stated)	5%	u	-4%	10%
CCOCCn1c(SCCCc2ccccc2)nc2c1c(=O)[nH]c(=O)n2C	-2%	u	-4%	-3%
CC1CCCCN1C(=O)CSc1nnc(-c2c[nH]c3ccccc23)o1 (configuration not stated)	-4%	-26	-18%	25µM*
CCOC(=O)c1ccc(N2C(=O)C3CC=C(C)CC3C2=O)cc1 (configuration not stated)	1%	-19	-14%	u
O=c1c(CN2CCN(c3ccccn3)CC2)coc2ccccc12	2%	9	-2%	25µM*
CCOC(=O)c1c(NC(=O)c2ccoc2C)sc(C(=O)N(C)C)c1C	u	-13	u	20µM*
O=C(c1ccncc1)N1CCC2(CCCN(Cc3ccncc3)C2)CC1	x	x	1%	11%
Cc1ccccc1CSCCNC(=O)c1ccccc1	9%	4	32µM*	u
CC1CCCN(S(=O)(=O)c2ccc(NC(=O)c3cccc(-n4cnnn4)c3)cc2)C1 (configuration not stated)	-3%	-15	28µM*	u
CCc1ccc(N(C(=O)c2csnn2)C(C(=O)NCc2ccccc2)c2ccco2)cc1 (configuration not stated)	-1%	51	-14%	7.9µM*
COc1ccc(CNC(=O)C(c2ccco2)N(C(=O)c2ccccn2)c2ccccc2)cc1 (configuration not stated)	6%	x	x	u
CC(=O)[C@]1(O)Cc2c(O)c3c(c(O)c2[C@@H](O[C@H]2C[C@H](N)[C@H](O)[C@H](C)O2)C1)C(=O)c1c(O)cccc1C3=O	x	x	-3%	-4%
CCOC(=O)C1=C(C)Nc2nc(=S)[nH]n2C1c1ccc(Cl)cc1 (configuration not stated)	1%	u	11µM*	u
C=C(C)C(N)=O	x	x	-8%	10%
O=C(c1cc([N+](=O)[O-])ccc1N1CCCC1)N1CCCCC1	-5%	x	x	-1%
C/C(=N/Nc1ncc(C(F)(F)F)cc1Cl)c1ccncc1	-1%	x	x	40µM*
O=C(NCc1ccco1)c1nc2nc(-c3cccs3)cc(C(F)(F)F)n2n1	u	7	u	u
Cc1oc2c(cc(NS(=O)(=O)c3ccc4c5c(cccc35)C(=O)N4)c3ccccc32)c1C(=O)OC(C)C	u	82	-11%	u
CN(C)c1ccc(-c2cncnc2Nc2ccccc2)cc1	x	x	x	25µM*
CCc1cccc(CC)c1-n1c(SCC(=O)c2c(N)n(C)c(=O)n(C)c2=O)nnc1-c1cccnc1	5%	-134*	-12%	-3%
C=CCN1C(=O)CSc2ccc(C(=O)NCCC3=CCCCC3)cc21	0%	-7	-14%	13µM*
SMILES	JMJD2E inh	PNC inhibitor	HPGD block	ALDH1A1 block
Cc1ccc[n+](/C(C(=S)NCc2ccco2)=C(/[O-])c2ccccc2Cl)c1	-3%	-5	-8%	-1%
CCN(Cc1ccncc1)Cc1cn[nH]c1-c1ccc(OC)cc1F	u	x	x	14µM*
Cn1cc(C=C2C(=O)Nc3cccnc32)c2ccccc21	x	x	-6%	-5%
CCN(CC)C(=O)CC(c1ccccc1)c1ccco1 (configuration not stated)	-1%	-1	16µM*	-11%
Cc1nnc(SCc2ccc(Cl)cc2Cl)[nH]c1=O	3%	u	16µM*	14%
CCCCn1c(SCc2nc3ccccc3s2)nc2ccccc2c1=O	-1%	14	-15%	-5%
CCNc1nc(CN2CCOCC2)nc2sc3c(c12)CCC3	u	30	-16%	u
O=C(/C=C/c1ccnc2ccccc12)c1cccs1	12%	x	x	28µM*
CC(C)=CCCC(C)NC(=O)NC1CCCCC1 (configuration not stated)	-3%	0	35µM*	0%
COc1ccc(S(=O)(=O)NNC(=O)c2sccc2-n2cccc2)cc1	-4%	x	x	2.8µM*
Cc1ccc2nc3sc(C(=O)N4CCOCC4)c(N)c3cc2c1	8%	-11	25µM*	-11%
COc1ccccc1OCC(=O)n1cc(C(=O)c2cc(Cl)cc(Cl)c2O)cn1	-26%	u	18µM*	-1%
CCN(CC)c1ccc2cc(-c3nc4ccccc4[nH]3)c(=O)oc2c1	7%	-104*	-11%	8%
O=C(CSCC(=O)Nc1nc(-c2ccc3c(c2)OCO3)cs1)Nc1nccs1	-4%	x	x	22µM*
Cc1cc(-c2csc(NC(=O)c3cccc(S(=O)(=O)N(C)C)c3)n2)c(C)n1-c1ccccc1	13µM*	25	-16%	u
O=C(c1ccc(N2CCN(C3CC(=O)N(Cc4cccs4)C3=O)CC2)cc1)c1cccnc1 (configuration not stated)	-4%	x	x	3.2µM*
N#C/C(=C\c1ccc(-c2ccccc2[N+](=O)[O-])o1)C(=O)Nc1nc(-c2cccs2)cs1	-2%	0	-14%	1.8µM*
CCn1nc(C(=O)Nc2ccc(S(=O)(=O)Nc3nccs3)cc2)c2ccccc2c1=O	-3%	22	-21%	28µM*
COc1ccccc1N1C(=O)S/C(=C\c2cc(C)n(C)c2C)C1=O	u	x	x	14µM*
NCCC[C@@H](CC(=O)N[C@@H]1CCCC[C@H]1C(=O)N[C@H](CC(=O)N[C@@H](CCC(=O)O)CC(=O)O)Cc1ccccc1)NC(=O)C[C@H](Cc1c[nH]c2ccccc12)NC(=O)[C@@H]1CNCC[C@H]1N	u	x	-5%	-6%
COc1ccc(N(C)S(=O)(=O)c2cccc(C(=O)NC3CCC(C)CC3)c2)cc1 (configuration not stated)	-1%	x	x	u
COc1ccccc1N1CCN(C(=O)c2cc(-c3ccc4c(c3)OCO4)on2)CC1	4%	-25	-29%	u
COc1ccccc1N1CCN(C(=O)c2cc(-c3cccc(Cl)c3)on2)CC1	4%	-25	-15%	20µM*
CO[C@@]12C[C@@H](COC(=O)c3cncc(Br)c3)CN(C)[C@H]1Cc1cn(C)c3cccc2c13	u	x	0%	-10%
COc1cccc(OCc2ccc(C(=O)NCC3CCCO3)cc2)c1 (configuration not stated)	-3%	-11	10µM*	-6%
O=S(=O)(c1ccccc1)c1nc(-c2ccco2)oc1NCc1cccnc1	-6%	18	-13%	u
O=C(COC(=O)c1ccc(O)cc1)Nc1ccccc1[N+](=O)[O-]	7%	x	x	-1%
O=C1/C(=C\c2ccc(O)c(O)c2)N=C2CCCCCN12	13µM*	x	x	x
O=C(CSc1nnc(-c2cccs2)n1-c1ccccc1)N1CCCc2ccccc21	-149%	1	-9%	-5%
COCCNC(=O)CN(C(=O)Cn1nnc2ccccc21)c1ccc(C)cc1	2%	x	x	6%
